Records with an inconclusive call do not appear. The source made the active and inactive calls. Unless noted, calls follow the shape of the full dose curve.
Key:
[1] = Nuclear factor erythroid 2-related factor 2/antioxidant responsive element (Nrf2/ARE) small molecule agonists: qHTS cell viability counter screen in human keratinocytes (AID 1919968; active = well fitted curve in the direction sought with a large enough effect in the repeat runs; an effect the other way counts as inactive or inconclusive; also: nearly all actives have a fitted effect of over 55% in size)
How it was run: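 Cells of the KeratinoSens line were plated at 1,500 per well and left for 5 h before compound transfer from DMSO stocks. After a 23 h incubation (37 C, 5% CO2), CellTiter-Fluor was added. Signal was taken as fluorescence intensity 1 h later.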

[2] = Nuclear factor erythroid 2-related factor 2/antioxidant responsive element (Nrf2/ARE) small molecule agonists: luciferase reporter gene qHTS assay in human keratinocytes (AID 1919969); also: nearly all actives have a fitted effect of over 35% in size
[3] = target: KiSS-1 receptor (Homo sapiens) (UniProt Q969F8); assay: Human kisspeptin (KISS1R) small molecule agonists, calcium flux assay in KISS1R-HEK293 cells (AID 1920064; active = well fitted curve in the direction sought with a large enough effect in the repeat runs; an effect the other way counts as inactive or inconclusive)
How it was run: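 Cell line: HEK293, stable human KISS1R. Dye loading 1 h at 37 C after 18 h culture. Read: kinetic fluorescence, 480/540 nm, 3 min at 1 s intervals.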

[4] = G protein-coupled receptor (GPCR) small molecule agonists, calcium flux assay: HEK293 wild type cell line counter screen (AID 1920065)
How it was run: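 Tox21 10K compounds, 15 concentrations each in triplicate, pin-transferred in DMSO onto dye-loaded cells; kinetic read at 480/540 nm for 3 min, 1 s intervals.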

[5] = p53 small molecule agonists, cell-based qHTS assay with human liver microsomes (AID 1963577)
How it was run: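 Cells carrying a p53-responsive bla reporter were rested 5 h (37 C, 5% CO2) before compound transfer. Human liver microsomes plus NADPH, 0.5 mg/mL final apiece, supplied metabolism during the 16 h 37 C exposure.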

[6] = p53 small molecule agonists, cell-based qHTS assay with rat liver microsomes (AID 1963578)
How it was run: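 Fluorescence from a beta-lactamase reporter under a p53 response element was measured after cells had been incubated 16 h at 37 C with test compound and rat liver microsomes plus NADPH (0.5 mg/mL final each).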

[7] = p53 small molecule agonists, cell-based qHTS assay with human liver microsomes: qHTS cell viability counter screen (AID 1963579); also: nearly all actives have a fitted effect of over 45% in size
How it was run: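 Seed p53RE-bla cells at 4,000 per well; incubate 5 h at 37 C; add compound, human liver microsomes and NADPH; incubate 16 h at 37 C; add CellTiter-Glo; after 30 min at room temperature, read luminescence.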

[8] = p53 small molecule agonists, cell-based qHTS assay with rat liver microsomes: qHTS cell viability counter screen (AID 1963580); also: nearly all actives have a fitted effect of over 45% in size
How it was run: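 Cytotoxicity counter screen: intracellular ATP read by CellTiter-Glo luminescence in the p53 reporter wells. HCT-116 p53RE-bla cells were treated for 16 h at 37 C alongside rat liver microsomes and NADPH, each 0.5 mg/mL final.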

[9] = p53 small molecule agonists, cell-based qHTS assay (AID 1963582; active = well fitted activation curve with a large enough effect in the signal ratio in the repeat runs, not every such curve was filed as active; the % refers to the signal ratio)
How it was run: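 16 h compound exposure (37 C) of p53 response element–bla cells, preceded by 5 h recovery at 37 C/5% CO2; read-out via LiveBLAzer B/G FRET substrate, 2 h RT, fluorescence intensity.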

[10] = target: Muscarinic acetylcholine receptor M1 (Homo sapiens) (UniProt P11229); assay: Cholinergic receptor muscarinic 1 (CHRM1) small molecule antagonists, cell-based qHTS assay (AID 1963588); also: nearly all actives have a fitted effect of over 40% in size
How it was run: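 Compounds were tested at 15 concentrations in three independent runs. Dye-loaded CHRM1-CHO cells were exposed 5 min at room temperature before stimulation by acetylcholine added at 50nM. Intracellular calcium was read kinetically on FDSS for 3 min.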

[11] = target: Muscarinic acetylcholine receptor M1 (Homo sapiens) (UniProt P11229); assay: Cholinergic receptor muscarinic 1 (CHRM1) small molecule agonists, cell-based qHTS assay (AID 1963589); also: nearly all actives have a fitted effect of over 35% in size
How it was run: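 Homogeneous fluorescence calcium flux, agonist mode. Human M1-expressing CHO cells; compound dosed at 15 concentrations, three independent runs; signal sampled every 1 sec.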

[12] = cAMP Responsive Elements (CRE) small molecule agonists, cell-based qHTS assay (AID 1963590)
How it was run: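 HEK 293T cells stably bearing CRE-bla were plated at 2,000 cells per well and rested 18 h. Compounds, positive controls or DMSO were added for 3 h at 37 C. LiveBLAzer B/G substrate was then loaded for 2 h at room temperature.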

[13] = cAMP Responsive Elements (CRE) small molecule antagonists, cell-based qHTS assay (AID 1963591; active = well fitted inhibition curve with a large enough effect in the signal ratio in the repeat runs, not every such curve was filed as active; the % refers to the signal ratio)
How it was run: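 First, CRE-bla HEK293T cells settled 18 h at 37 C. Next, compound and 0.25 uM final NKH477 were applied for 3 h. Last, LiveBLAzer B/G substrate was loaded for 2 h at room temperature.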

[14] = target: Beta-2 adrenergic receptor (Homo sapiens) (UniProt P07550); assay: Adrenergic beta2 receptor (ADRB2) small molecule antagonists, cell-based qHTS assay (AID 1963592); also: series mostly up to about 92 µM; nearly all actives have a fitted effect of over 50% in size
How it was run: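 Assay format: CHO-ADRB2 cells, 18-20hr seeding at 37C/5% CO2, then compound plus 1nM isoproterenol agonist mix for 0.5hr RT. Homogeneous time-resolved fluorescence cAMP detection after 1hr, expressed as 665/615 nm ratio.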

[15] = target: Beta-2 adrenergic receptor (Homo sapiens) (UniProt P07550); assay: Adrenergic beta2 receptor (ADRB2) small molecule agonists, cell-based qHTS assay (AID 1963593);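 also: CHO cells stably overexpressing human ADRB2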
How it was run: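 CHO cells stably over-expressing ADRB2 were plated overnight at 37C, then dosed with compounds plus a stimulation mix containing 100uM IBMX and 25uM Ro-20-1724 for 0.5hr at room temperature. cAMP was measured by HTRF competition, 1hr.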

[16] = target: D(2) dopamine receptor (Homo sapiens) (UniProt P14416); assay: Dopamine D2 receptor (DRD2) small molecule agonists, cell-based qHTS assay (AID 1963594); also: nearly all actives have a fitted effect of over 35% in size
How it was run: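 cAMP accumulation in DRD2-HEK293 cells measured by HTRF after 1 h detection; compounds added 10 min before NKH477 (200nM […]) forskolin-analogue stimulation, 30 min at room temperature, with Ro20-1724 present at 0.1 mM final.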

[17] = target: D(2) dopamine receptor (Homo sapiens) (UniProt P14416); assay: Dopamine D2 receptor (DRD2) small molecule antagonists, cell-based qHTS assay (AID 1963595; active = well fitted inhibition curve with a large enough effect in the signal ratio in the repeat runs, with a control signal flat; the % refers to the signal ratio)
How it was run: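 Antagonist mode in DRD2-HEK293 cells: after compound addition with 0.1 mM Ro20-1724, cells received quinpirole (12 nM) and NKH477 (200 nM) for 30 min at room temperature; HTRF cAMP read after 1 h detection.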

[18] = target: 5-hydroxytryptamine receptor 2A (Homo sapiens) (UniProt P28223); assay: 5-hydroxytryptamine receptor 2A (HTR2A) small molecule antagonists, cell-based qHTS assay (AID 1963586); also: nearly all actives have a fitted effect of over 45% in size
How it was run: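 CHO cells stably expressing human HTR2A were plated for 18 h at 37 C, then loaded with calcium dye for 1 h. Compounds were preincubated 5 min at room temperature before DOI (4 nM solution) was added. Kinetic fluorescence was read for 3 min.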

[19] = target: 5-hydroxytryptamine receptor 2A (Homo sapiens) (UniProt P28223); assay: 5-hydroxytryptamine receptor 2A (HTR2A) small molecule agonists, cell-based qHTS assay (AID 1963587); also: nearly all actives have a fitted effect of over 30% in size
How it was run: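 Kinetic calcium-flux fluorescence (2 min, 1 sec intervals) after compound addition in agonist mode. HTR2A-CHO cells were cultured 18 h, then dye-loaded 1 h at 37 C.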

[20] = p53 small molecule agonists, cell-based qHTS assay: qHTS cell viability counter screen (AID 1963581); also: nearly all actives have a fitted effect of over 45% in size
How it was run: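 ATP content measured by luminescence in HCT-116 p53RE-bla cells treated 16 h at 37 C, same wells as the reporter screen.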

Measured: Potency

Sequence of D(2) dopamine receptor (Homo sapiens) (P14416 whole entry, looked up): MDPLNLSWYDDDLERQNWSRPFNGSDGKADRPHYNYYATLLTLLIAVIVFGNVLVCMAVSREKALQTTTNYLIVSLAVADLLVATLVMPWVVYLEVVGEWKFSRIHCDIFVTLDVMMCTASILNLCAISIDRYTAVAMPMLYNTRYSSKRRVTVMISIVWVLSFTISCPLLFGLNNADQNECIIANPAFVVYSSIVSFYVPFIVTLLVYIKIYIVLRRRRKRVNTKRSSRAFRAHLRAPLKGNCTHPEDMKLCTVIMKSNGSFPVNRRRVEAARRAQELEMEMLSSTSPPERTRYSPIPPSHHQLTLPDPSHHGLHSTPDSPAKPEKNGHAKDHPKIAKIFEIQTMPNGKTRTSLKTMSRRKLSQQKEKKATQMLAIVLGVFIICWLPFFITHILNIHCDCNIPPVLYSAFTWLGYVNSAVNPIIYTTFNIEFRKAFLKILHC
Sequence of Beta-2 adrenergic receptor (Homo sapiens) (P07550 whole entry, looked up): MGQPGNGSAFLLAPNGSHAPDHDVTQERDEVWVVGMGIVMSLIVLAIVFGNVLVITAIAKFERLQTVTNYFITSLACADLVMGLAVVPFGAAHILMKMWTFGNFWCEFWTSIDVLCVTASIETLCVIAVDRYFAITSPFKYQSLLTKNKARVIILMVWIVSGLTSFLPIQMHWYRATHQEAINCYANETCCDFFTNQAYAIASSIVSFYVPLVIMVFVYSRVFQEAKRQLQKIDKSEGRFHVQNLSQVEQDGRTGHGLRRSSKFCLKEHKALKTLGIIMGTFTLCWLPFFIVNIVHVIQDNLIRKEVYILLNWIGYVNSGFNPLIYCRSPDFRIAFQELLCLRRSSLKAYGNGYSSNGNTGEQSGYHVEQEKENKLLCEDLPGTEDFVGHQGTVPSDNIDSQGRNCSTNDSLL
Sequence of 5-hydroxytryptamine receptor 2A (Homo sapiens) (P28223 whole entry, looked up): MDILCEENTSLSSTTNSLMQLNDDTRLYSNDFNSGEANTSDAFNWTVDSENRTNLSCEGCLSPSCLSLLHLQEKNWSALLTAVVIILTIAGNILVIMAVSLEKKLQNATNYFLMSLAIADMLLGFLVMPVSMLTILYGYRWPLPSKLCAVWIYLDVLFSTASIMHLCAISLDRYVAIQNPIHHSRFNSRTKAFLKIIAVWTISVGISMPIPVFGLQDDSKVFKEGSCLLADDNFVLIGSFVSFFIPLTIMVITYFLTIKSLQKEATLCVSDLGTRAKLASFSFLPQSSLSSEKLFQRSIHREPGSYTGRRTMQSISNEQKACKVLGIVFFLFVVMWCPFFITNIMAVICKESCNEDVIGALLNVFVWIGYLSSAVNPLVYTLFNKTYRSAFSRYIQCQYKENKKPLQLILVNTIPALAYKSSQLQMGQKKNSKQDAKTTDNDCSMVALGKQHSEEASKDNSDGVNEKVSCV
Sequence of KiSS-1 receptor (Homo sapiens) (Q969F8 whole entry, looked up): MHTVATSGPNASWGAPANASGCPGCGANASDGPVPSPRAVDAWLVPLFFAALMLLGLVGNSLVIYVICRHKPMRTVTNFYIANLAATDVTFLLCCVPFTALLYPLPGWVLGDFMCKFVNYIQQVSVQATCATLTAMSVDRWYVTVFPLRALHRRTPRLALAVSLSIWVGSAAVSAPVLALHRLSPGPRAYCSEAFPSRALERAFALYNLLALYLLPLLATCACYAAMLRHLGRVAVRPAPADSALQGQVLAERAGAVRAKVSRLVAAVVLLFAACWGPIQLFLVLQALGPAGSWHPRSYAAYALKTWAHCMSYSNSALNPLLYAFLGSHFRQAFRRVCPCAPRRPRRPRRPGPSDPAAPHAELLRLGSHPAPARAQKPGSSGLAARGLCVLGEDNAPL
Sequence of Muscarinic acetylcholine receptor M1 (Homo sapiens) (P11229 whole entry, looked up): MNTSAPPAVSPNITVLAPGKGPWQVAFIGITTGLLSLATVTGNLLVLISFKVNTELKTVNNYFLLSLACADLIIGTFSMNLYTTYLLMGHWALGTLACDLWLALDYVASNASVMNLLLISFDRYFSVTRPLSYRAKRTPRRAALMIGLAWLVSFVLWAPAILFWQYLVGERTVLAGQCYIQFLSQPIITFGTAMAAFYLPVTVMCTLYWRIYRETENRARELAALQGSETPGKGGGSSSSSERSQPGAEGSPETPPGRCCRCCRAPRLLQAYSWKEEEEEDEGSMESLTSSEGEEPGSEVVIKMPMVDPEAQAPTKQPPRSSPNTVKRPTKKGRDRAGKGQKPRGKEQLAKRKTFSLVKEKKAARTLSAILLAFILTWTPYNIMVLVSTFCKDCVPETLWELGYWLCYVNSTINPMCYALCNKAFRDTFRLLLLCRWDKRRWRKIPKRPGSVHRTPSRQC

CN(C)CCc1c[nH]c2ccc(C[C@H]3COC(=O)N3)cc12
not listed: [18] | [19] | [20]
inactive: all other assays above

O=C(O)c1ccccc1Cl
not listed: [13] | [15] | [20]
inactive: all other assays above

CN(C)CCOC1=Cc2ccccc2Sc2ccc(Cl)cc21
not listed: [7] | [9] | [17] | [18] | [20]
inactive: all other assays above

CCCC(=O)OCOC(=O)C1=C(C)NC(C)=C(C(=O)OC)C1c1cccc(Cl)c1Cl (stereo unspecified)
not listed: [8] | [15] | [17]
inactive: all other assays above

C#CC(C)N(C)C(=O)Nc1ccc(Cl)cc1 (stereo unspecified)
not listed: [2] | [13]
inactive: all other assays above

O=C(COCCOCCOCC(=O)Nc1c(I)cc(I)c(C(=O)O)c1I)Nc1c(I)cc(I)c(C(=O)O)c1I
not listed: [2] | [15] | [16]
inactive: all other assays above

O=C(O)/C=C/c1ccc(/C=C/C(=O)O)cc1
not listed: [2] | [13] | [15] | [16] | [17]
inactive: all other assays above

Source: PubChem BioAssay (Tox21)
